Unmarked numbers belong to inactive results. Active and inactive are the calls of the source. The call rests on the fitted dose curve.
molecular target: Estrogen receptor (Homo sapiens) (UniProt P03372); test: qHTS assay to identify small molecule agonists of the estrogen receptor alpha (ER-alpha) signaling pathway in the presence of an antagonist (AID 1259383); conditions: VM7Luc4E2 cells, ERE-luciferase, +ICI-182,780, 22 h; series mostly up to 92.4 µM; activation: at the top concentration; further: nearly all actives have a fitted effect of over 15% in size; on activation: top concentration of the series differs between compounds
From the text: National Center for Advancing Translational Sciences [NCATS] NIH Chemical Genomics Center [NCGC] U.S. Environmental Protection Agency [EPA] National Institutes of Environmental Health Sciences [NIEHS] National Toxicology Program [NTP] Assay overview: Estrogen receptor (ER), a member of nuclear hormone receptor plays an important role in development, metabolic homeostasis and reproduction. Two subtypes of ER, ER-alpha and ER-beta, have similar expression patterns with some uniqueness in both types. Endocrine disrupting chemicals (EDCs) and their interactions with steroid hormone receptors like ER causes disruption of normal endocrine function. Therefore, it is important to understand the effect of environmental chemicals in ER signaling pathway. For identifying ER agonists, VM7Luc4E2 cell line has been used in the current assay. VM7Luc4E2 cell line (provided by Denison MS, University of California) endogenously expresses full-length ER-alpha and is stably transfected with a plasmid containing four estrogen responsive elements (ERE) upstream of a luciferase reporter gene. This current screening for measuring luciferase reporter gene activity using VM7Luc4E2 cells against Tox21 10K library collection is a confirmation study on agonist mode screening in presence of ER-antagonist (ICI-182,780) at 10.0nM final concentration.
Assay Protocol Summary: VM7Luc4E2 cells were cultured in phenol red free assay medium containing 10% charcoal stripped FBS for 5 days prior to the assay. The cells were dispensed at 4,000 cells in 4uL of assay medium per well into white wall/solid-bottom 1536-well plates (Corning Life Sciences, Corning, NY) using a Multidrop Combi (Thermo Fisher Scientific Inc., Waltham, MA) dispenser. After the assay plates were incubated at 37C and 5% CO2 for 24hr, 1uL of 10.0nM (final concentration) ICI-182,780 or assay buffer was added using two separate tips of Flying Reagent Dispenser (FRD, Aurora Discovery, San Diego, CA). Then 23nL of compounds dissolved in DMSO at 15 concentrations and positive controls or DMSO only was transferred to the assay plates by a Pintool station (Wako, San Diego, CA). The assay plates were incubated at 37C and 5% CO2 for 22hr. For luciferase read, 4uL/well ONE-Glo reagent (Promega Corporation, Madison, WI) was added to each well using FRD and after 30min incubation at room temperature, luminescence signal was measured on ViewLux plate reader (PerkinElmer, Shelton, CT).
On the % scale 0 is the no-effect control and ±100 the full control effect; potency means the concentration at half of the fitted maximal effect.

Estrogen receptor (Homo sapiens), sequence (P03372 whole entry, looked up): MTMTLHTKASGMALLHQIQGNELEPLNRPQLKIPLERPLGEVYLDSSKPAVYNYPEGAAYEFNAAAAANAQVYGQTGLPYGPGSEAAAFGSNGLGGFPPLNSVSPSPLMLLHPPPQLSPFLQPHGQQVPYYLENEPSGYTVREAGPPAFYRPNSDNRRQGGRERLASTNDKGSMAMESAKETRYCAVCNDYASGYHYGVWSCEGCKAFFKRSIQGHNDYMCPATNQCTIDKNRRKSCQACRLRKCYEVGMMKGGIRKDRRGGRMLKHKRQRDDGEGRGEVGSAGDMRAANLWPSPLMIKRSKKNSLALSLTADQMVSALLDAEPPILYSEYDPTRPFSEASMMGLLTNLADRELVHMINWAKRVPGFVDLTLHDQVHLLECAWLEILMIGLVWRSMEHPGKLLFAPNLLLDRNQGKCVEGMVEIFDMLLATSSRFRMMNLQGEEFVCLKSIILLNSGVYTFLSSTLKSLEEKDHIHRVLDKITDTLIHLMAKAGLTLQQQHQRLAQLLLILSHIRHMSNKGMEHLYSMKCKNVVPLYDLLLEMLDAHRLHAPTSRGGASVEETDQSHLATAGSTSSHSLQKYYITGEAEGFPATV

| Compound | activation | Potency |
| --- | --- | --- |
| O=C1C(CCS(=O)c2ccccc2)C(=O)N(c2ccccc2)N1c1ccccc1 (stereo not given) | -0.156% [at 42.5 µM] | – |
| CC(C)=CC(=O)O | -2.09% | – |
| Nc1nc(F)nc2c1ncn2[C@@H]1O[C@H](CO)[C@@H](O)[C@@H]1O | 0.242% [at 42.5 µM] | – |
| C1COCCO1 | -0.0408% | – |
| COC(=O)C1=C(C)NC(C)=C(C(=O)OCC(C)=O)C1c1ccccc1[N+](=O)[O-] (stereo not given) | 0.168% [at 42.5 µM] | – |
| NC(=O)CCCCC1CCSS1 (stereo not given) | -0.479% [at 42.5 µM] | – |
| CC(C)c1cccc(C(C)C)c1N | 0.0385% | – |
| O=C(O)c1cccc(C(=O)O)n1 | 0.301% | – |
| Nc1cc(N)cc(C(=O)O)c1 | 0.057% | – |
| COc1cccc(Br)c1 | 1.39% | – |
| Oc1cc(O)c2c(c1)O[C@H](c1ccc(O)c(O)c1)[C@H](O)C2 | -0.851% [at 42.5 µM] | – |
| O=Cc1ccccc1[N+](=O)[O-] | 3.12% | – |
| CCN(CC)C(=O)c1ccc(O)c(OC)c1 | 0.74% [at 42.5 µM] | – |
| CCC(C(=O)NC(N)=O)c1ccccc1 (stereo not given) | 0.108% | – |
| CCC(=O)/C=C/c1ccc(OC)cc1 | 2.39% | – |
| CC/C=C\C#N | 0.404% | – |
| CC(C)(C)N(CCO)CCO | 2.45% | – |
| C[C@H](O)C(=O)Nc1c(I)c(C(=O)NC(CO)CO)c(I)c(C(=O)NC(CO)CO)c1I | 0.697% [at 42.5 µM] | – |
| CCN1CCCC(OC(=O)C(c2ccccc2)c2ccccc2)C1 (stereo not given) | -0.704% [at 42.5 µM] | – |
| CCCCOCC(C)OCC(C)O (stereo not given) | 1.59% | – |

| Compound | activation | Potency |
| --- | --- | --- |
| COC(=O)CCCCCCCCC(=O)OC | 0.225% | – |
| COc1nc(C)nc(N)n1 | 0.651% | – |
| CC(C)c1cccc(O)c1 | 0.699% | – |
| CCO[Si](CCCN=C=O)(OCC)OCC | 0.0684% | – |
| Oc1ccc2c(c1)OC[C@@H](N1CCC(O)(c3ccc(F)cc3)CC1)[C@H]2O | – | 668 nM (active) |
| NCCNC(=O)c1ccc(Cl)cn1 | 0.338% [at 42.5 µM] | – |
| CC(=O)NC(Cc1ccccc1)C(=O)O (stereo not given) | -1.29% [at 42.5 µM] | – |
| CC(C)N1C(=O)c2ccccc2C1=O | 0.0791% | – |
| COCCOC(=O)CC#N | 0.676% | – |
| CO[Si](CCCNCCC[Si](OC)(OC)OC)(OC)OC | 0.195% | – |
| CCCCCCC(CCCCCCCCCCC(=O)OCC(COC(C)=O)OC(C)=O)OC(C)=O (stereo not given) | -0.365% [at 42.5 µM] | – |
| CCCC(C)C(=O)O (stereo not given) | -1.32% | – |
| COC(=O)c1ccc(C(=O)OC)c(C(=O)OC)c1 | -1.77% | – |
| CC(=O)O[C@H](CC(=O)[O-])C[N+](C)(C)C | 0.0967% | – |
| OCC(CO)(CO)COCC(CO)(CO)CO | -0.636% | – |
| CCCCCC[C@@H](CCC)C(=O)O | 0.903% [at 42.5 µM] | – |
| CCCCc1ccc2cccc(S(=O)(=O)O)c2c1 | -1.04% | – |
| OCCN1C[C@H](O)[C@@H](O)[C@H](O)[C@H]1CO | 0.513% [at 42.5 µM] | – |
| CN(C)C(=O)C(CCN1CCC(O)(c2ccc(Cl)cc2)CC1)(c1ccccc1)c1ccccc1 | 0.188% [at 42.5 µM] | – |
| c1cc(CN2CCCCC2)cc(OCCCNc2nc3ccccc3s2)c1 | 1.99% [at 42.5 µM] | – |

— PubChem BioAssay (Tox21)
